# Experimental data taken from the supplement of paper PMC8728848.
# This excerpt belongs to a sample that is enriched for the strongest signals.
# Assays:
# Assay in all cases: glycan array binding signal (z-score within array); higher = stronger binding
# Settings in all cases: glycan notation: IUPAC condensed, linker removed
# [1] = target: Fuc(a1-2)Gal(b1-3)GlcNAc(b1-3)Gal(b1-4)Glc
# Procedure, shortened: (§1)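 Glycan array data were curated from 3228 arrays in the Consortium for Functional Glycomics database and kept only where the protein sequence was available. Glycan names were converted to IUPAC-condensed notation, and columns mapping to the same glycan were averaged. The binding signal is a within-array Z-score, averaged across arrays of the same protein sequence at different concentrations or buffers and across linkers. Negative Z-scores can be read as non-binding.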
# [2] = target: Fuc(a1-2)Gal(b1-4)[Fuc(a1-3)]GlcNAc(b1-3)Gal(b1-4)[Fuc(a1-3)]GlcNAc(b1-3)Gal(b1-4)[Fuc(a1-3)]GlcNAc
# Procedure, shortened: as §1
# [3] = target: Fuc(a1-2)[Gal(a1-3)]Gal
# Procedure, shortened: as §1
# [4] = target: Fuc(a1-2)[Gal(a1-3)]Gal(b1-3)GlcNAc(b1-2)Man(a1-3)[Fuc(a1-2)[Gal(a1-3)]Gal(b1-3)GlcNAc(b1-2)Man(a1-6)]Man(b1-4)GlcNAc(b1-4)GlcNAc
# Procedure, shortened: as §1
# [5] = target: Fuc(a1-2)[Gal(a1-4)]Gal(b1-4)GlcNAc
# Procedure, shortened: as §1
# [6] = target: Fuc(a1-2)[GalNAc(a1-3)]Gal(b1-4)[Fuc(a1-3)]GlcNAc(b1-3)GalNAc
# Procedure, shortened: as §1
# [7] = target: Fuc(a1-2)[GalNAc(b1-3)]Gal
# Procedure, shortened: as §1
# [8] = target: Fuc(b1-3)GlcNAc
# Procedure, shortened: as §1
# [9] = target: Gal(a1-2)Gal
# Procedure, shortened: as §1
# [10] = target: Gal(a1-3)Gal(b1-3)[Fuc(a1-4)]GlcNAc(b1-2)Man(a1-3)[Gal(a1-3)Gal(b1-3)[Fuc(a1-4)]GlcNAc(b1-2)Man(a1-6)]Man(b1-4)GlcNAc(b1-4)GlcNAc
# Procedure, shortened: as §1
# [11] = target: Gal(b1-3)GlcNAc(b1-3)Gal(b1-4)Glc
# Procedure, shortened: as §1
# [12] = target: Gal(b1-3)GlcNAc(b1-3)Gal(b1-4)[Fuc(a1-3)]GlcNAc(b1-6)[Gal(b1-3)GlcNAc(b1-3)]Gal(b1-4)Glc
# Procedure, shortened: as §1
# [13] = target: Gal(b1-3)GlcNAc(b1-6)[Gal(b1-3)]GalNAc
# Procedure, shortened: as §1
# [14] = target: Gal(b1-3)[Fuc(a1-4)]GlcNAc(b1-3)Gal(b1-3)[Fuc(a1-4)]GlcNAc
# Procedure, shortened: as §1
# [15] = target: Gal(b1-4)GlcNAc
# Procedure, shortened: as §1
# [16] = target: Gal(b1-4)GlcNAc(b1-2)Man(a1-3)[Gal(b1-4)GlcNAc(b1-2)Man(a1-6)][Gal(b1-4)GlcNAc(b1-4)]Man(b1-4)GlcNAc(b1-4)[Fuc(a1-6)]GlcNAc
# Procedure, shortened: as §1
# [17] = target: Gal(b1-4)GlcNAc(b1-2)Man(a1-6)Man(b1-4)GlcNAc(b1-4)GlcNAc
# Procedure, shortened: as §1
# [18] = target: Gal(b1-4)GlcNAc(b1-3)Gal(b1-4)GlcNAc(b1-2)Man(a1-3)[Gal(b1-4)GlcNAc(b1-3)Gal(b1-4)GlcNAc(b1-2)Man(a1-6)]Man(b1-4)GlcNAc(b1-4)GlcNAc
# Procedure, shortened: as §1
# [19] = target: Gal(b1-4)GlcNAc(b1-3)Gal(b1-4)GlcNAc(b1-3)Gal(b1-4)GlcNAc(b1-3)Gal(b1-4)GlcNAc(b1-2)Man(a1-3)[Gal(b1-4)GlcNAc(b1-3)Gal(b1-4)GlcNAc(b1-3)Gal(b1-4)GlcNAc(b1-3)Gal(b1-4)GlcNAc(b1-2)Man(a1-6)]Man(b1-4)GlcNAc(b1-4)GlcNAc
# Procedure, shortened: as §1
# [20] = target: Gal(b1-4)GlcNAc(b1-3)Gal(b1-4)GlcNAc(b1-3)Gal(b1-4)GlcNAc(b1-3)Gal(b1-4)GlcNAc(b1-3)Gal(b1-4)GlcNAc(b1-3)Gal(b1-4)GlcNAc(b1-2)Man(a1-3)[Gal(b1-4)GlcNAc(b1-3)Gal(b1-4)GlcNAc(b1-3)Gal(b1-4)GlcNAc(b1-3)Gal(b1-4)GlcNAc(b1-3)Gal(b1-4)GlcNAc(b1-3)Gal(b1-4)GlcNAc(b1-2)Man(a1-6)]Man(b1-4)GlcNAc(b1-4)GlcNAc
# Procedure, shortened: as §1
# [21] = target: Gal(b1-4)GlcNAc(b1-3)Gal(b1-4)GlcNAc(b1-6)[Gal(b1-3)]GalNAc
# Procedure, shortened: as §1
# [22] = target: Gal(b1-4)GlcNAc(b1-3)GalNAc
# Procedure, shortened: as §1
# [23] = target: Gal(b1-4)GlcNAc(b1-3)[GlcNAc(b1-6)]Gal(b1-4)GlcNAc
# Procedure, shortened: as §1
# [24] = target: Gal(b1-6)Gal
# Procedure, shortened: as §1
# [25] = target: Gal3S(b1-3)GlcNAc
# Procedure, shortened: as §1
# [26] = target: Gal3S(b1-4)[Fuc(a1-3)]GlcNAc6S
# Procedure, shortened: as §1
# [27] = target: Gal6P(b1-4)GlcNAc
# Procedure, shortened: as §1
# [28] = target: GalNAc(b1-3)Gal
# Procedure, shortened: as §1
# [29] = target: GalNAc(b1-3)GalNAc
# Procedure, shortened: as §1
# [30] = target: GalNAc(b1-6)GalNAc
# Procedure, shortened: as §1
# [31] = target: GlcNAc(a1-3)Gal(b1-4)GlcNAc
# Procedure, shortened: as §1
# [32] = target: GlcNAc(b1-2)Man(a1-3)[GlcNAc(b1-4)][GlcNAc(b1-2)Man(a1-6)]Man(b1-4)GlcNAc(b1-4)[Fuc(a1-6)]GlcNAc
# Procedure, shortened: as §1
# [33] = target: GlcNAc(b1-3)Gal(b1-4)GlcNAc
# Procedure, shortened: as §1
# [34] = target: GlcNAc(b1-3)Gal(b1-4)GlcNAc(b1-2)[GlcNAc(b1-3)Gal(b1-4)GlcNAc(b1-6)]Man(a1-6)[GlcNAc(b1-3)Gal(b1-4)GlcNAc(b1-2)Man(a1-3)]Man(b1-4)GlcNAc(b1-4)GlcNAc
# Procedure, shortened: as §1
# [35] = target: GlcNAc(b1-3)Gal(b1-4)GlcNAc(b1-3)Gal(b1-4)GlcNAc(b1-2)Man(a1-3)[GlcNAc(b1-3)Gal(b1-4)GlcNAc(b1-3)Gal(b1-4)GlcNAc(b1-2)Man(a1-6)]Man(b1-4)GlcNAc(b1-4)[Fuc(a1-6)]GlcNAc
# Procedure, shortened: as §1
# [36] = target: GlcNAc(b1-3)Gal(b1-4)GlcNAc(b1-3)Gal(b1-4)GlcNAc(b1-2)[GlcNAc(b1-3)Gal(b1-4)GlcNAc(b1-3)Gal(b1-4)GlcNAc(b1-6)]Man(a1-6)[GlcNAc(b1-3)Gal(b1-4)GlcNAc(b1-3)Gal(b1-4)GlcNAc(b1-2)Man(a1-3)]Man(b1-4)GlcNAc(b1-4)[Fuc(a1-6)]GlcNAc
# Procedure, shortened: as §1
# [37] = target: GlcNAc(b1-3)Gal(b1-4)GlcNAc(b1-3)Gal(b1-4)GlcNAc(b1-3)Gal(b1-4)GlcNAc(b1-3)Gal(b1-4)GlcNAc(b1-2)Man(a1-3)[GlcNAc(b1-3)Gal(b1-4)GlcNAc(b1-3)Gal(b1-4)GlcNAc(b1-3)Gal(b1-4)GlcNAc(b1-3)Gal(b1-4)GlcNAc(b1-2)Man(a1-6)]Man(b1-4)GlcNAc(b1-4)[Fuc(a1-6)]GlcNAc
# Procedure, shortened: as §1
# [38] = target: GlcNAc(b1-3)Gal(b1-4)GlcNAc(b1-6)[GlcNAc(b1-3)]Gal(b1-4)GlcNAc
# Procedure, shortened: as §1
# [39] = target: GlcNAc(b1-3)[GlcNAc(b1-6)]Gal(b1-4)GlcNAc
# Procedure, shortened: as §1
# [40] = target: Kdn(a2-3)Gal(b1-3)GalNAc
# Procedure, shortened: as §1
# [41] = target: Man(a1-2)Man(a1-2)Man(a1-6)[Man(a1-3)]Man
# Procedure, shortened: as §1
# [42] = target: Man(a1-2)Man(a1-3)[Man(a1-2)Man(a1-6)]Man(a1-6)[Man(a1-2)Man(a1-2)Man(a1-3)]Man
# Procedure, shortened: as §1
# [43] = target: Man(a1-2)Man(a1-3)[Man(a1-6)]Man(a1-6)[Man(a1-2)Man(a1-3)]Man(b1-4)GlcNAc(b1-4)GlcNAc
# Procedure, shortened: as §1
# [44] = target: Man(a1-2)Man(a1-6)[Man(a1-3)]Man(a1-6)[Man(a1-2)Man(a1-2)Man(a1-3)]Man(b1-4)GlcNAc(b1-4)GlcNAc
# Procedure, shortened: as §1
# [45] = target: Neu5Ac(a2-3)Gal(b1-4)GlcNAc(b1-3)Gal(b1-4)GlcNAc
# Procedure, shortened: as §1
# [46] = target: Neu5Ac(a2-3)Gal(b1-4)GlcNAc(b1-3)Gal(b1-4)GlcNAc(b1-3)[Neu5Ac(a2-3)Gal(b1-4)GlcNAc(b1-3)Gal(b1-4)GlcNAc(b1-6)]GalNAc
# Procedure, shortened: as §1
# [47] = target: Neu5Ac(a2-6)Gal(b1-4)Glc
# Procedure, shortened: as §1
# [48] = target: Neu5Ac(a2-6)GlcNAc(b1-4)GlcNAc
# Procedure, shortened: as §1
# [49] = target: Neu5Gc(a2-3)Gal(b1-4)GlcNAc(b1-3)Gal(b1-4)GlcNAc(b1-2)Man(a1-3)[Neu5Gc(a2-3)Gal(b1-4)GlcNAc(b1-3)Gal(b1-4)GlcNAc(b1-2)Man(a1-6)]Man(b1-4)GlcNAc(b1-4)GlcNAc
# Procedure, shortened: as §1
binder,measurement,setting,value
"Langerin K313I (Homo sapiens), Q9UJ71 (protein) STLNAQIPELKSDLEKASALNTKIRALQGSLENMSKLLKRQNDILQVVSQGWKYFKGNFYYFSLIPKTWYSAEQFCVSRNSHLTSVTSESEQEFLYKTAGGLIYWIGLTKAGMEGDWSWVDDTPFNKVQSARFWIPGEPNNAGNNEHCGNIKAPSLQAWNDAPCDITFLFICKRPYVPSEP",glycan array binding signal (z-score),[1],-0.379
same,glycan array binding signal (z-score),[2],-0.042
same,glycan array binding signal (z-score),[3],4.11
same,glycan array binding signal (z-score),[4],-0.164
same,glycan array binding signal (z-score),[5],-0.287
same,glycan array binding signal (z-score),[6],0.321
same,glycan array binding signal (z-score),[7],-0.358
same,glycan array binding signal (z-score),[8],-0.307
same,glycan array binding signal (z-score),[9],-0.155
same,glycan array binding signal (z-score),[10],0.468
same,glycan array binding signal (z-score),[11],-0.361
same,glycan array binding signal (z-score),[12],-0.333
same,glycan array binding signal (z-score),[13],-0.253
same,glycan array binding signal (z-score),[14],0.067
same,glycan array binding signal (z-score),[15],-0.346
same,glycan array binding signal (z-score),[16],-0.254
same,glycan array binding signal (z-score),[17],-0.235
same,glycan array binding signal (z-score),[18],0.326
same,glycan array binding signal (z-score),[19],0.149
same,glycan array binding signal (z-score),[20],0.037
same,glycan array binding signal (z-score),[21],0.134
same,glycan array binding signal (z-score),[22],-0.373
same,glycan array binding signal (z-score),[23],-0.314
same,glycan array binding signal (z-score),[24],-0.178
same,glycan array binding signal (z-score),[25],-0.376
same,glycan array binding signal (z-score),[26],-0.39
same,glycan array binding signal (z-score),[27],-0.298
same,glycan array binding signal (z-score),[28],-0.374
same,glycan array binding signal (z-score),[29],3.83
same,glycan array binding signal (z-score),[30],-0.384
same,glycan array binding signal (z-score),[31],-0.393
same,glycan array binding signal (z-score),[32],4.2
same,glycan array binding signal (z-score),[33],3.17
same,glycan array binding signal (z-score),[34],4.12
same,glycan array binding signal (z-score),[35],3.2
same,glycan array binding signal (z-score),[36],9.38
same,glycan array binding signal (z-score),[37],-0.005
same,glycan array binding signal (z-score),[38],10.1
same,glycan array binding signal (z-score),[39],6.18
same,glycan array binding signal (z-score),[40],0.361
same,glycan array binding signal (z-score),[41],7.95
same,glycan array binding signal (z-score),[42],3.54
same,glycan array binding signal (z-score),[43],-0.194
same,glycan array binding signal (z-score),[44],0.146
same,glycan array binding signal (z-score),[45],-0.396
same,glycan array binding signal (z-score),[46],-0.089
same,glycan array binding signal (z-score),[47],-0.278
same,glycan array binding signal (z-score),[48],-0.387
same,glycan array binding signal (z-score),[49],0.158
